Common to all, as to type: functional
The test system of test [1] is Plasmodium falciparum. The test is described as follows: GSK_TCMDC: Inhibition of Plasmodium falciparum 3D7 in whole red blood cells, using parasite LDH activity as an index of growth. Test compounds present at 2uM.
For test [2], the system named is Plasmodium falciparum. The test is described as follows: GSK_TCMDC: Inhibition of Plasmodium falciparum Dd2 in whole red blood cells, using parasite LDH activity as an index of growth. Test compounds present at 2uM.
Another test concerns HepG2. The test can be described thus: GSK_TCMDC: Percent inhibition of human HepG2 cell line. Test compounds present at 10uM.

As to `Cc1noc(C)c1CN1Cc2ccccc2OC2(CCN(Cc3c[nH]c4cnccc34)CC2)C1.O=C(O)C(F)(F)F`, the Inhibition worked out at 89% in the test on Plasmodium falciparum [1], 12% in the test with Plasmodium falciparum [2] and 19% in the test with HepG2.

As to `CC(C)Cc1csc(NC(=O)C=Cc2ccco2)c1C(=O)O`, the Inhibition in the test with Plasmodium falciparum [1] is on record as 82%; in the test on HepG2, 4%.

With `COC(=O)c1ccc(CCC(C)NCC(O)c2cccc(C(F)(F)F)c2)cc1.Cl` (stereo unspecified), the values for the Inhibition in the test with Plasmodium falciparum [1], in the test with Plasmodium falciparum [2] and in the test on HepG2 were 99%, 99% and 16%, respectively.

Take `CCCCCCCCN1CCCN(C(=O)c2cccc(NC(=O)Nc3ccc4ccccc4c3)c2)CC1.O=C(O)C(F)(F)F`: the Inhibition with Plasmodium falciparum [1] is recorded as 97%; in the test with Plasmodium falciparum [2], 39%; in the test on HepG2, 39%.

As to `CCN(CC)CCn1c(=N)n(CC(O)c2ccc(Cl)c(Cl)c2)c2ccccc21.Cl` (stereo unspecified), the Inhibition with Plasmodium falciparum [1] was 99%; with Plasmodium falciparum [2] it was 88%; in the test with HepG2, 35%.

For the molecule `Cc1cc2ncc(C(N)=O)c(Nc3ccc(N4CCOCC4)cc3)c2cc1S(C)(=O)=O.Cl`, the values for the Inhibition in the test on Plasmodium falciparum [1], with Plasmodium falciparum [2] and in the test with HepG2 were 100%, 96% and 0%, respectively.

With `O=C(NOCCOc1ccccc1)c1ccccc1`, the Inhibition came out at 98% in the test with Plasmodium falciparum [1], 0% in the test on Plasmodium falciparum [2] and 0% in the test on HepG2.

Consider `Cc1sc2ncnc(Sc3nc4ccccc4[nH]3)c2c1C`, for which the values for the Inhibition in the test on Plasmodium falciparum [1], in the test on Plasmodium falciparum [2] and with HepG2 were 99%, 100% and 14%, respectively.

As to `NC(=O)c1cccc(CNCc2ccc(-c3cccc(-c4nc5ccccc5[nH]4)c3)cc2)c1.O=C(O)C(F)(F)F`, the Inhibition with Plasmodium falciparum [1] is 100%; in the test with Plasmodium falciparum [2], 94%; with HepG2, 29%.

The record behind these values is ChEMBL document CHEMBL1157539, “Thousands of chemical starting points for antimalarial lead identification” (Nature, 2010).
